Test results reported in the supplement of paper PMC11732987, “Enantioselective OTUD7B fragment discovery through chemoproteomics screening and high-throughput optimisation” (Communications Chemistry, 2025).

Legend:
Test in all cases: log2 ratio of Biotin-Ahx-Ub-VS probe labelling (fragment/DMSO); higher = less target engagement (more negative = stronger competition), active = hit call of the paper (q ≤ 0.05, log2 ratio ≤ -1)
Conditions in all cases: compound concentration: 200 uM; treatment time: 3 h
[1] = target: T1, USP19 (UniProt O94966)
T1 sequence (whole entry): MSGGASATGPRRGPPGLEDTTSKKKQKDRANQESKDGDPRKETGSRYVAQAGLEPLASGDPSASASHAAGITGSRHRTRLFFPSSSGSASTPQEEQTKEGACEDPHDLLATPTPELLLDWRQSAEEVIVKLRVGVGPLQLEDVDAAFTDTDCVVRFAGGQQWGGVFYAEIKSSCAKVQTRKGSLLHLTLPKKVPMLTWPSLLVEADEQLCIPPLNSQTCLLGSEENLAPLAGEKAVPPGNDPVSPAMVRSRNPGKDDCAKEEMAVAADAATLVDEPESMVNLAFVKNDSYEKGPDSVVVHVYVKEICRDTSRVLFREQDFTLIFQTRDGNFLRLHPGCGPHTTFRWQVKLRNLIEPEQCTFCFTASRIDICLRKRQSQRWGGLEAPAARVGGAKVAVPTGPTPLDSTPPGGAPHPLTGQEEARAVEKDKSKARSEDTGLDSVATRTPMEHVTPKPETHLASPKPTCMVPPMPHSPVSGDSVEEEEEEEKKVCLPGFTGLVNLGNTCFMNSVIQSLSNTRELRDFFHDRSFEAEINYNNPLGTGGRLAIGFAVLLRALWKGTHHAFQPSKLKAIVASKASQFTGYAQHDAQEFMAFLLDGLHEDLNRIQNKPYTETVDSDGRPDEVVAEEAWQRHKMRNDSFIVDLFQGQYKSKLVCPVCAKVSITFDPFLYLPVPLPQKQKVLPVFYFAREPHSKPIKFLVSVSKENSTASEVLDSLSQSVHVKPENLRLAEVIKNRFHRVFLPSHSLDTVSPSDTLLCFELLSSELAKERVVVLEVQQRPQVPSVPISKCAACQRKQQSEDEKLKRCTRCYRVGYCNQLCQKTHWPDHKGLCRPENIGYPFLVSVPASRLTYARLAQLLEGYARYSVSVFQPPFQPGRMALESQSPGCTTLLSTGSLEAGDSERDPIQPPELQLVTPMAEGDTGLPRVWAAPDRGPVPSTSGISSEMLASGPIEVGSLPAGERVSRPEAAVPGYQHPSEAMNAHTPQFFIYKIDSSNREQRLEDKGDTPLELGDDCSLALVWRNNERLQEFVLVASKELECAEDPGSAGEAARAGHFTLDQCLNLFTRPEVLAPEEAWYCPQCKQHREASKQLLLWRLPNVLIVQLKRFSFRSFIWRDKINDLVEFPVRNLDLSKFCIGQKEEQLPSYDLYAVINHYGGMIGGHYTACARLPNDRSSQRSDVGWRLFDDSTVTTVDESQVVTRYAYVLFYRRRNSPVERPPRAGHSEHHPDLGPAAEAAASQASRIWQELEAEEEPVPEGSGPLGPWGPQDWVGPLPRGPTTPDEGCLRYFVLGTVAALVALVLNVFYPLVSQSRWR
Summary of the method: (§1)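 Fragment (200 µM) or vehicle was incubated for 3 h with triplicate HEK293T lysate samples of 495 µg, which were then treated with Biotin-Ahx-Ub-VS at 0.5 µM final for 1 h. Labelled DUBs were enriched on NeutrAvidin, digested with LysC and trypsin, and analysed by diaPASEF LC-MS/MS. Values are average log2 fragment/vehicle ratios from an unpaired t-test on global-median-normalised Spectronaut label-free quantities, using proteins with ≥2 unique peptides.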

[2] = target: USP24 (UniProt Q9UPU5)
Sequence of USP24 (Q9UPU5 whole entry): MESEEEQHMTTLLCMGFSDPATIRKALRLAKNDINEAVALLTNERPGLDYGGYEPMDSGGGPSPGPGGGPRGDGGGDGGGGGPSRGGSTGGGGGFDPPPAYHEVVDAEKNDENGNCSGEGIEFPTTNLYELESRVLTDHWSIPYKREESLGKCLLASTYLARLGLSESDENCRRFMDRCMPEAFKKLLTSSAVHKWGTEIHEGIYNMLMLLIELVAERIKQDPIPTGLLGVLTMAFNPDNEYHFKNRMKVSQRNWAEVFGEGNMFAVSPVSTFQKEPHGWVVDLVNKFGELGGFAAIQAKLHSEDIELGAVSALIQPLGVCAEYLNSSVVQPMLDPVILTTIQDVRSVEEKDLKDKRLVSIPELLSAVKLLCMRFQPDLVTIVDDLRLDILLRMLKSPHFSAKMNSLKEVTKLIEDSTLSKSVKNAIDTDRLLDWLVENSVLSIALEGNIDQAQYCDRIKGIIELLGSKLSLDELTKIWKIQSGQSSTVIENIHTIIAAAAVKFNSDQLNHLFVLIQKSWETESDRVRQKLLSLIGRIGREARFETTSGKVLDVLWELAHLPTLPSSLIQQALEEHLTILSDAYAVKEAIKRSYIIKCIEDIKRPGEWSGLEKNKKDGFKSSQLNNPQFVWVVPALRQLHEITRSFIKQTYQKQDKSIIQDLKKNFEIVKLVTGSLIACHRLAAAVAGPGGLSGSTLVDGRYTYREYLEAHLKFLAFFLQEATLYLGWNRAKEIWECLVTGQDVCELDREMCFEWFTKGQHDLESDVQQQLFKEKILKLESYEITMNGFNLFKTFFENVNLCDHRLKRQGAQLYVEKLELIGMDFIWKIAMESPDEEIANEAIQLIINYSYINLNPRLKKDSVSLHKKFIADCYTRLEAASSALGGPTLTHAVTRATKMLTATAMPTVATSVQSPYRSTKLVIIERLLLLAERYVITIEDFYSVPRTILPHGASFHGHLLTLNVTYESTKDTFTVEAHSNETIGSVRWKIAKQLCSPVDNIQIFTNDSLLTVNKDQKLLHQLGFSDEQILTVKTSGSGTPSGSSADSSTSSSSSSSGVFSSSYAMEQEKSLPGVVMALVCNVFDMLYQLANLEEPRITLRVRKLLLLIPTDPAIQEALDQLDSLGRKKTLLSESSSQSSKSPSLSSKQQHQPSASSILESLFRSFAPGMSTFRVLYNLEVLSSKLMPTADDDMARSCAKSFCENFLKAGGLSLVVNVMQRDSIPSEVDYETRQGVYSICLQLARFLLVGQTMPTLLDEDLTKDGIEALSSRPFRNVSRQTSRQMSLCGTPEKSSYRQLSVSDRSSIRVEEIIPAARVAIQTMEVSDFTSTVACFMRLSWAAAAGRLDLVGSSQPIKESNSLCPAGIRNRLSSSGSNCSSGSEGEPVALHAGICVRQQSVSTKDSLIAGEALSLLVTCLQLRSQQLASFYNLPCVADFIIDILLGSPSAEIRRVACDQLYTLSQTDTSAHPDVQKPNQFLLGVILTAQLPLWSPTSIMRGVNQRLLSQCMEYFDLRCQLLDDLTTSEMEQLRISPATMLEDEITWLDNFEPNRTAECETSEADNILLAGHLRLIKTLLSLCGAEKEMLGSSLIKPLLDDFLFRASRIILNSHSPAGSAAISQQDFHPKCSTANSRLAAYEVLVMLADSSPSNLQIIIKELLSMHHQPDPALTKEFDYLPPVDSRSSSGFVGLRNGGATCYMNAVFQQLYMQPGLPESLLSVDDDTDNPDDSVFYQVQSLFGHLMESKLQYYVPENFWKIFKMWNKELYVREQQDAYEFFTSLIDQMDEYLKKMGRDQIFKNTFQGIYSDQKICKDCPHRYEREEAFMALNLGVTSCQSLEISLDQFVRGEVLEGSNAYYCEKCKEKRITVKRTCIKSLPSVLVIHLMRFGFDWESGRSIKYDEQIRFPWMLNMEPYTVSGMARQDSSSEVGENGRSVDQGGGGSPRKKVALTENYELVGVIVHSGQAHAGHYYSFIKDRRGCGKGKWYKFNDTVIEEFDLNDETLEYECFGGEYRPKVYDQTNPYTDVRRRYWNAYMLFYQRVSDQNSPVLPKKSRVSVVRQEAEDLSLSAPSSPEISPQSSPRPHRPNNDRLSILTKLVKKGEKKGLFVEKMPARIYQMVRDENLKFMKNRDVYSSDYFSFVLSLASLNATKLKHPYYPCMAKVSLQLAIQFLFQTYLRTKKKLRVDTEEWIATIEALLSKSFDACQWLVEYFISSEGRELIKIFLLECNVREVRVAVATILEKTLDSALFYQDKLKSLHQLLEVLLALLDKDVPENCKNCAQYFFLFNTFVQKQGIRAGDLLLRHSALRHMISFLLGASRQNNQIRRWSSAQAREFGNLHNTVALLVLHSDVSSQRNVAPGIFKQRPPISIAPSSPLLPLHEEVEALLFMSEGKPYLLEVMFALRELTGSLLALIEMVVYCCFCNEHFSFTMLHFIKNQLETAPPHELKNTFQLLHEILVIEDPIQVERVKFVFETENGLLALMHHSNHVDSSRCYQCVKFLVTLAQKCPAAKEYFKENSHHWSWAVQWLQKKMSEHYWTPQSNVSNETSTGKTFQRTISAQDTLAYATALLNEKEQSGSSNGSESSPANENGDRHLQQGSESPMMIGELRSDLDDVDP
Summary of the method: as §1

[3] = target: T2, USP25 (UniProt Q9UHP3)
T2 sequence (whole entry): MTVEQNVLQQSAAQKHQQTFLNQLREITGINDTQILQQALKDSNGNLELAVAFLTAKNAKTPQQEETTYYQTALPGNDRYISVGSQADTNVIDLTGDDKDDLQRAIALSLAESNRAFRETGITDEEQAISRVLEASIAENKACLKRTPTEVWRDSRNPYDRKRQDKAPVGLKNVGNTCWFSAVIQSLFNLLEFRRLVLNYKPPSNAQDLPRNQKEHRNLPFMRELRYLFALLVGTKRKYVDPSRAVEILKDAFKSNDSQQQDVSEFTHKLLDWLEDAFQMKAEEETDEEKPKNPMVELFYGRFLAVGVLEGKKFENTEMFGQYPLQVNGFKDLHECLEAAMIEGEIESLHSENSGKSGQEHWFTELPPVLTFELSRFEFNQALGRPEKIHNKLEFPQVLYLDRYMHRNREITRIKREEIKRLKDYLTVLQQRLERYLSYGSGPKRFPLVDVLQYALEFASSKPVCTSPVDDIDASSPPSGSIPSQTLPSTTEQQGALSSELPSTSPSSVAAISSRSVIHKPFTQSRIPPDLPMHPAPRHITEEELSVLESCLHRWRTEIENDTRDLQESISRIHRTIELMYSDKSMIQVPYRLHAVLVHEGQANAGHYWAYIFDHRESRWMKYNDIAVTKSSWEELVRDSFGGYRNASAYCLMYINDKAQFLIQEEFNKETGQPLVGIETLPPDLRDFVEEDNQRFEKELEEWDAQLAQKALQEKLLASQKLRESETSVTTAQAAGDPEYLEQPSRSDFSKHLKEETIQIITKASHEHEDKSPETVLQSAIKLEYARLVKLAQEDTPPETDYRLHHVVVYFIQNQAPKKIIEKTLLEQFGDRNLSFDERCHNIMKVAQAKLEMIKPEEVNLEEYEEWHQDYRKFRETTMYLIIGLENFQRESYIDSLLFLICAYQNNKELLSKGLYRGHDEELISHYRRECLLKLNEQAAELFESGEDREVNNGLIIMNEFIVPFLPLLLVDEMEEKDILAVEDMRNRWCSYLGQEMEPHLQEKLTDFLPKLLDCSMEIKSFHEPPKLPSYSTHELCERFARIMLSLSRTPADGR
Summary of the method: as §1

[4] = target: T3, USP28 (UniProt Q96RU2)
T3 sequence (whole entry): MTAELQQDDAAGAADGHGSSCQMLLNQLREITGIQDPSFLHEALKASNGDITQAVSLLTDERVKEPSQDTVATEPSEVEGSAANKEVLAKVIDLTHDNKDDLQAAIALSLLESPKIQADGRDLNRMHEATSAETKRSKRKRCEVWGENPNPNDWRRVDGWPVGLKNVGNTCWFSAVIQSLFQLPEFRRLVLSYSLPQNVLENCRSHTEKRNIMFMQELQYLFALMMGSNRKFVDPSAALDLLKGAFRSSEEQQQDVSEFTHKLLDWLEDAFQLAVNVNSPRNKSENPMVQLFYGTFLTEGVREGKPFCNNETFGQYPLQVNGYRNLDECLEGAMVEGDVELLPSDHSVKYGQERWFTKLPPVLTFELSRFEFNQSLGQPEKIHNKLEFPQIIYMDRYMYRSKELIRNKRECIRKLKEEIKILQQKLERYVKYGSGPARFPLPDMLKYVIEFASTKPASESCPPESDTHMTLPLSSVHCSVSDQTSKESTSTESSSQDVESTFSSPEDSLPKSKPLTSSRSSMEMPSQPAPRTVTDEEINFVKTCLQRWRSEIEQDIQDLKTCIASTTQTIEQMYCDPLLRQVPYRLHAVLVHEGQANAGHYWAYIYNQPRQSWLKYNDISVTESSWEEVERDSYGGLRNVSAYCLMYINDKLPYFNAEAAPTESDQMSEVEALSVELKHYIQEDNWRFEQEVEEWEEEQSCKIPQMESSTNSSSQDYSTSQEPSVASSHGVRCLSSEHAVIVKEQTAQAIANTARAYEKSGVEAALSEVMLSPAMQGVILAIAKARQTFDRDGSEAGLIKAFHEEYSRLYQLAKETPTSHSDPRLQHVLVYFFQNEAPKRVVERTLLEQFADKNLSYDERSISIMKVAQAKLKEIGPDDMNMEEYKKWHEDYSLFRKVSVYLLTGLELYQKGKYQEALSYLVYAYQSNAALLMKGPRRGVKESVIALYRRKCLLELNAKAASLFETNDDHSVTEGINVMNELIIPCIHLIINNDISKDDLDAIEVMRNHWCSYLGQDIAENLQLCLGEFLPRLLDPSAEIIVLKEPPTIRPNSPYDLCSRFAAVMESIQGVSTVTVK
Summary of the method: as §1

Measured: log2 ratio of Biotin-Ahx-Ub-VS probe labelling

CN(C)S(=O)(=O)c1ccccc1CNC(=O)CCl
inactive: [1] 0.0268 | [2] -0.108 | [3] -0.258 | [4] -0.239
